Assay results published in PubChem BioAssay (Tox21).
Records with an inconclusive call do not appear. Activity calls are given as the source filed them. The call rests on the fitted dose curve; in most records, active means well fitted curve in the direction sought with a large enough effect in the repeat runs; inconclusive means weak or mixed curves; inactive means no such curve, though single readings can be large; an effect the other way counts as inactive or inconclusive.

Columns and labels:
[1] = qHTS RealTime-Glo MT Cell Viability Assay in HEK293 cells - 0 hour (AID 1224880); further: top concentration of the series differs between compounds; nearly all actives have a fitted effect of over 45% in size
Method in brief: (§1)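 600 cells/well were plated with the nonlytic NanoLuc/prosubstrate reagent, pre-incubated 5 h, then given 23 nL of compound in DMSO. Incubation at 37 C for 40 h, with luminescence from viable-cell-reduced substrate read repeatedly from 0 h.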

[2] = A CellTox Green Cytotoxicity Assay to monitor cytotoxicity in HEK293 cells - 32 hour (AID 1224881); further: nearly all actives have a fitted effect of over 40% in size
Method in brief: (§2)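 HEK293 cells, 600/well, were preincubated 5 hours and then exposed to compounds at 37 C for up to 40 hours. A cell-impermeant cyanine dye staining dead-cell DNA was read by fluorescence at 0, 8, 16, 24, 32 and 40 h time points.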

[3] = A CellTox Green Cytotoxicity Assay to monitor cytotoxicity in HepG2 cells - 0 hour (AID 1224882); further: nearly all actives have a fitted effect of over 35% in size
Method in brief: (§3)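 HepG2 cells, 600/well, preincubated 5 h with CellTox Green dye, then exposed to Tox21 compounds in DMSO at 37 C for up to 40 h. Dead-cell DNA fluorescence read at the indicated time point.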

[4] = A CellTox Green Cytotoxicity Assay to monitor cytotoxicity in HepG2 cells - 32 hour (AID 1224883); further: nearly all actives have a fitted effect of over 50% in size
Method in brief: as §3

[5] = A CellTox Green Cytotoxicity Assay to monitor cytotoxicity in HEK293 cells - 8 hour (AID 1224884); further: nearly all actives have a fitted effect of over 35% in size
Method in brief: as §2

[6] = qHTS RealTime-Glo MT Cell Viability Assay in HepG2 cells - 16 hour (AID 1224885); further: nearly all actives have a fitted effect of over 50% in size
Method in brief: (§4)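 HepG2 suspension premixed with RealTime-Glo reagents is plated at 600 cells per well and left 5 h at 37 C/5% CO2. Compounds in DMSO then go in, and bioluminescence reflecting viable cell number is recorded over 40 h.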

[7] = qHTS RealTime-Glo MT Cell Viability Assay in HEK293 cells - 24 hour (AID 1224886); further: top concentration of the series differs between compounds; nearly all actives have a fitted effect of over 50% in size
Method in brief: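 Reads taken at 0, 8, 16, 24, 32 and 40 h from the same wells. HEK293 cells (600/well) carried RealTime-Glo reagents from seeding, with compound added after a 5 h settle at 37 C.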

[8] = qHTS RealTime-Glo MT Cell Viability Assay in HEK293 cells - 8 hour (AID 1224887); further: top concentration of the series differs between compounds; nearly all actives have a fitted effect of over 50% in size
Method in brief: as §1

[9] = A CellTox Green Cytotoxicity Assay to monitor cytotoxicity in HEK293 cells - 16 hour (AID 1224888); further: nearly all actives have a fitted effect of over 35% in size
Method in brief: as §2

[10] = qHTS RealTime-Glo MT Cell Viability Assay in HepG2 cells - 0 hour (AID 1224889); further: nearly all actives have a fitted effect of over 50% in size
Method in brief: as §4
On the % scale 0 is the no-effect control and ±100 the full control effect.

O=C(CCOCCOCCOCCOCCC(=O)Nc1c(I)cc(I)c(C(=O)O)c1I)Nc1c(I)cc(I)c(C(=O)O)c1I
inactive: outcome [1] | Potency [2] | Potency [3] | Potency [4] | Potency [5] | outcome [6] | Potency [7] | Potency [8] | Potency [9] | Potency [10]

N#CCN(CC#N)CCN(CC#N)CC#N
inactive: outcome [1] | Potency [2] | Potency [3] | Potency [4] | Potency [5] | outcome [6] | Potency [7] | Potency [8] | Potency [9] | Potency [10]

C=C(C)C1CC=C(C)C(O)C1 (configuration not stated)
inactive: outcome [1] | Potency [2] | Potency [3] | Potency [4] | Potency [5] | outcome [6] | Potency [7] | Potency [8] | Potency [9] | Potency [10]

CC1=CCC2C(C1)C2(C)C (configuration not stated)
inactive: outcome [1] | Potency [2] | Potency [3] | Potency [4] | Potency [5] | outcome [6] | Potency [7] | Potency [8] | Potency [9] | Potency [10]

CN(C)CCn1nnnc1SCC1=C(C(=O)O)N2C(=O)[C@@H](NC(=O)Cc3csc(N)n3)[C@H]2SC1
inactive: outcome [1] | Potency [2] | Potency [3] | Potency [4] | Potency [5] | outcome [6] | Potency [7] | Potency [8] | Potency [9] | Potency [10]

O=C(O)c1ccc[n+]([O-])c1
inactive: outcome [1] | Potency [2] | Potency [3] | Potency [4] | Potency [5] | outcome [6] | Potency [7] | Potency [8] | Potency [9] | Potency [10]

CCCc1ccc(N)cc1
inactive: outcome [1] | Potency [2] | Potency [3] | Potency [4] | outcome [6] | Potency [7] | Potency [8] | Potency [9] | Potency [10]

CCCC=O
inactive: outcome [1] | Potency [2] | Potency [3] | Potency [4] | Potency [5] | outcome [6] | Potency [8] | Potency [9] | Potency [10]

Oc1cc(O)c2c(c1)O[C@H](c1ccc(O)c(O)c1)[C@H](O)C2
inactive: outcome [1] | Potency [2] | Potency [3] | Potency [4] | Potency [5] | outcome [6] | Potency [8] | Potency [9] | Potency [10]

COc1cc(C)cc(O)c1
inactive: outcome [1] | Potency [2] | Potency [3] | Potency [4] | outcome [6] | Potency [7] | Potency [8] | Potency [9] | Potency [10]

CC(C)(O)Cc1ccccc1
inactive: outcome [1] | Potency [2] | Potency [3] | Potency [4] | Potency [5] | outcome [6] | Potency [8] | Potency [9] | Potency [10]

Cn1ccc2cc3c(cc21)CCN3C(=O)Nc1cccnc1
inactive: activity change, negative = cytotoxicity [1] -0.254% [at 15.8 µM] | cytotoxicity increase [2] 1.72% [at 15.8 µM] | cytotoxicity [3] -1.51% [at 15.8 µM] | cytotoxicity increase [4] -9.84% [at 15.8 µM] | cytotoxicity increase [5] -5.84% [at 15.8 µM] | activity change, negative = cytotoxic [6] -4.07% [at 15.8 µM] | activity change, negative = cytotoxicity [8] -3.76% [at 15.8 µM] | activity change [9] -2.95% [at 15.8 µM, stronger effect = higher value] | activity change, negative = cytotoxicity [10] -0.377% [at 15.8 µM]

Cc1c(C)n(CCN(C)C)c2ccc(C(=O)OCCN(C)C)cc12
inactive: outcome [1] | Potency [2] | Potency [3] | Potency [4] | Potency [5] | outcome [6] | Potency [8] | Potency [9] | Potency [10]

CCC(C)(C)C1CCC(OC)CC1 (configuration not stated)
inactive: outcome [1] | Potency [2] | Potency [3] | Potency [4] | Potency [5] | outcome [6] | Potency [8] | Potency [9] | Potency [10]

C=CCOc1nc(OCC=C)nc(OCC=C)n1
inactive: outcome [1] | Potency [2] | Potency [3] | Potency [4] | Potency [5] | outcome [6] | Potency [8] | Potency [9] | Potency [10]

C1COCCO1
inactive: outcome [1] | Potency [2] | Potency [3] | Potency [4] | Potency [5] | outcome [6] | Potency [8] | Potency [9] | Potency [10]

CC(C)[C@H](N)C(=O)OCCOCn1cnc2c(=O)[nH]c(N)nc21
inactive: outcome [1] | Potency [2] | Potency [3] | Potency [4] | Potency [5] | outcome [6] | Potency [8] | Potency [9] | Potency [10]

CCO[Si](CCCN=C=O)(OCC)OCC
inactive: outcome [1] | Potency [2] | Potency [3] | Potency [4] | Potency [5] | outcome [6] | Potency [8] | Potency [9] | Potency [10]

c1ccc2cnncc2c1
inactive: outcome [1] | Potency [2] | Potency [3] | Potency [4] | Potency [5] | outcome [6] | Potency [8] | Potency [9] | Potency [10]

CCCOc1ccccc1-c1nc2n[nH]nc2c(=O)[nH]1
inactive: outcome [1] | Potency [2] | Potency [3] | Potency [4] | Potency [5] | outcome [6] | Potency [8] | Potency [9] | Potency [10]

OCc1ccccn1
inactive: outcome [1] | Potency [2] | Potency [3] | Potency [4] | Potency [5] | outcome [6] | Potency [8] | Potency [9] | Potency [10]

Nc1ccc2cc(S(=O)(=O)O)ccc2c1
inactive: outcome [1] | Potency [2] | Potency [3] | Potency [4] | outcome [6] | Potency [7] | Potency [8] | Potency [9] | Potency [10]

NS(=O)(=O)c1cc2c(cc1Cl)NC(CSCc1ccccc1)=NS2(=O)=O
inactive: outcome [1] | Potency [2] | Potency [3] | Potency [4] | outcome [6] | Potency [7] | Potency [8] | Potency [9] | Potency [10]

FC(F)(F)C(F)(F)C(F)(F)C(F)(F)C(F)(F)C(F)(F)C(F)(F)C(F)(F)C(F)(F)C(F)(F)F
inactive: activity change, negative = cytotoxicity [1] -21.9% [at 6.97 µM] | cytotoxicity increase [2] -14.9% [at 6.97 µM] | cytotoxicity [3] 4.39% [at 6.97 µM] | cytotoxicity increase [4] 1.61% [at 6.97 µM] | cytotoxicity increase [5] 4.13% [at 6.97 µM] | activity change, negative = cytotoxic [6] 3.86% [at 6.97 µM] | activity change, negative = cytotoxicity [8] -20.1% [at 6.97 µM] | activity change [9] -9% [at 6.97 µM, stronger effect = higher value] | activity change, negative = cytotoxicity [10] 12.4% [at 6.97 µM]
